Measurements as given in PubChem BioAssay (Tox21).
A number with no mark means an inactive call. Inconclusive results are not listed. Where a call stands in place of a potency, no number is given. Active and inactive are the calls of the source. Unless noted, calls follow the shape of the dose curve; as a rule, active = well fitted curve in the direction sought with a large enough effect in the repeat runs; inconclusive = weak or mixed curves; inactive = no such curve, though single readings can be large; an effect the other way counts as inactive or inconclusive.

Experiments:
[1] = qHTS assay for small molecules that induce genotoxicity in human embryonic kidney cells expressing luciferase-tagged ATAD5 (AID 651632); also: nearly all actives have a fitted effect of over 15% in size
Outline: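 Genotoxicity read-out via ATAD5-luciferase: HEK293T cells, 16 hr compound incubation at 37C, Amplite detection.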

[2] = qHTS assay for small molecule agonists of the p53 signaling pathway - cell viability (AID 651633; calls by dose curve; also: series mostly up to about 83 µM; nearly all actives have a fitted effect of over 30% in size)
Outline: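 Viability counter-read: CellTiter-Glo luminescence (30 min, room temperature) in the same p53RE-bla plates. These plates had been exposed to compounds for 16 h at 37 C.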

[3] = qHTS assay for small molecules that induce genotoxicity in human embryonic kidney cells expressing luciferase-tagged ATAD5 - cell viability (AID 651634; calls by dose curve; also: nearly all actives have a fitted effect of over 25% in size)
Outline: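 Live-cell protease activity (CellTiter-Fluor, fluorescence) indicates viability. HEK293T cells with luciferase-tagged ATAD5; 15.5 hr compound treatment at 37C.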

[4] = qHTS assay for small molecule disruptors of the mitochondrial membrane potential - cell viability (AID 720634; calls by dose curve;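 also: human HepG2 liver cancer cells; series mostly up to about 83 µM; nearly all actives have a fitted effect of over 20% in size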)
Outline: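 Human hepatoma HepG2 cells were treated for 1 hr with test chemicals, then given m-MPI dye and CellTiter-Glo. Cell viability reflects luminescence proportional to cellular ATP.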

[5] = qHTS assay for small molecule disruptors of the mitochondrial membrane potential (AID 720635); also: potency is read from the fitted curve at half-maximal effect
Outline: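 Mitochondrial membrane potential tracked with Mito-MPS dye, red aggregates (ex 540/em 590 nm) against green monomers (ex 490/em 535 nm). Compound treatment 1 hr at 37C, dye 30 min in HepG2.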

[6] = qHTS assay to test for compound auto fluorescence at 590 nm (red) in HepG2 cells (AID 720674)
Outline: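 Red autofluorescence (Ex/Em 540/590 nm, Rose Bengal sodium equivalents) was measured in HepG2 cells, 2,000 per well in MEM plus 10% FBS, plated overnight at 37 C. Readings were taken 1 hr after adding 23 nL compound or DMSO, at 37 C and 5% CO2.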

[7] = qHTS assay to test for compound auto fluorescence at 535 nm (green) in HepG2 cells (AID 720675)
[8] = qHTS assay to test for compound auto fluorescence at 460 nm (blue) in HEK293 cells (AID 720678)
Outline: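 Triamterene serves as the blue fluorophore standard. Compound signal at 405/460 nm is read in HEK293 wells (2,000 cells, 10% dialyzed FBS) after overnight treatment at 37C.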

[9] = qHTS assay to test for compound auto fluorescence at 590 nm (red) in HEK293 cells (AID 720679)
Outline: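 We plated HEK293 cells in 10% dialyzed FBS medium, let them adhere for 4-5 hr, then added 23 nL compound. Overnight at 37C and 5% CO2 preceded fluorescence measurement at 540/590nm.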

[10] = qHTS assay to test for compound auto fluorescence at 535 nm (green) in HEK293 cells (AID 720680)
[11] = qHTS assay to test for compound auto fluorescence at 460 nm (blue) in HEK293 cell free culture (AID 720681)
Outline: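 Blue fluorescence (Ex 405/Em 460 nm, triamterene-equivalent) was read immediately after pin transfer of compound or DMSO into medium (DMEM, 10% FBS) without cells.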

[12] = qHTS assay to test for compound auto fluorescence at 535 nm (green) in HEK293 cell free culture (AID 720682)
Outline: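 DMEM + 10% FBS, cell-free; cpd or DMSO pinned in; Ex485/Em535 read; output as fluorescein-equivalent signal.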

[13] = qHTS assay to test for compound auto fluorescence at 590 nm (red) in HEK293 cell free culture (AID 720683)
Outline: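 Red-channel autofluorescence of compounds in culture medium (DMEM, 10% FBS), no cells, measured at 540/590 nm. Rose Bengal sodium is the reference fluorophore for equivalence.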

[14] = qHTS assay to test for compound auto fluorescence at 590 nm (red) in HepG2 cell free culture (AID 720684)
Outline: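 Steps: dispense MEM/10% FBS medium, no cells; pin compound or DMSO vehicle; read red channel, Ex/Em 540/590 nm. Output given as Rose Bengal sodium equivalents.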

[15] = qHTS assay to test for compound auto fluorescence at 460 nm (blue) in HepG2 cell free culture (AID 720685)
Outline: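 Compound (23 nL) or DMSO pinned into cell-free MEM with 10% FBS; blue fluorescence read at 405/460 nm excitation/emission, expressed as auto-fluorescence equivalency to triamterene.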

[16] = qHTS assay to test for compound auto fluorescence at 535 nm (green) in HepG2 cell free culture (AID 720686)
[17] = qHTS assay to test for compound auto fluorescence at 460 nm (blue) in HepG2 cells (AID 720687)
Outline: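 Blue-channel autofluorescence (Ex/Em 405/460 nm, triamterene-equivalent) was measured after 1 hr compound exposure at 37 C, 5% CO2. Cells were HepG2, plated overnight at 37 C in MEM plus 10% FBS.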

[18] = biological target: Glucocorticoid receptor (Homo sapiens) (UniProt P04150); test: qHTS assay to identify small molecule agonists of the glucocorticoid receptor (GR) signaling pathway (AID 720691; active = well fitted activation curve with a large enough effect in the signal ratio in the repeat runs, not every such curve was filed as active; the % refers to the signal ratio)
Outline: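 Beta-lactamase reporter activity, read as fluorescence intensity, was measured in GR-bla HeLa cells exposed to compounds for 18 h at 37 C and then loaded with LiveBLAzer B/G FRET substrate for 2 h at room temperature.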

[19] = biological target: Glucocorticoid receptor (Homo sapiens) (UniProt P04150); test: qHTS assay to identify small molecule antagonists of the glucocorticoid receptor (GR) signaling pathway (AID 720692; active = well fitted inhibition curve with a large enough effect in the signal ratio in the repeat runs, not every such curve was filed as active; the % refers to the signal ratio; also: potency is read from the fitted curve at half-maximal effect)
Outline: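 Fluorescence from cleaved LiveBLAzer B/G FRET substrate reports GRE-driven beta-lactamase in HeLa cells; compounds are tested against 5 nM dexamethasone (final) over 18 h at 37 C, substrate incubation 2 h at room temperature.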

[20] = qHTS assay for small molecule agonists of the p53 signaling pathway (AID 651631; calls by dose curve; also: nearly all actives have a fitted effect of over 15% in size)
Outline: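 Testing took place in human colorectal HCT-116 cells with stable p53RE-driven beta-lactamase. After 16 h of compound exposure at 37 °C, a FRET substrate was added and fluorescence recorded 2 h later.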

Glucocorticoid receptor (Homo sapiens), sequence (P04150 whole entry, looked up): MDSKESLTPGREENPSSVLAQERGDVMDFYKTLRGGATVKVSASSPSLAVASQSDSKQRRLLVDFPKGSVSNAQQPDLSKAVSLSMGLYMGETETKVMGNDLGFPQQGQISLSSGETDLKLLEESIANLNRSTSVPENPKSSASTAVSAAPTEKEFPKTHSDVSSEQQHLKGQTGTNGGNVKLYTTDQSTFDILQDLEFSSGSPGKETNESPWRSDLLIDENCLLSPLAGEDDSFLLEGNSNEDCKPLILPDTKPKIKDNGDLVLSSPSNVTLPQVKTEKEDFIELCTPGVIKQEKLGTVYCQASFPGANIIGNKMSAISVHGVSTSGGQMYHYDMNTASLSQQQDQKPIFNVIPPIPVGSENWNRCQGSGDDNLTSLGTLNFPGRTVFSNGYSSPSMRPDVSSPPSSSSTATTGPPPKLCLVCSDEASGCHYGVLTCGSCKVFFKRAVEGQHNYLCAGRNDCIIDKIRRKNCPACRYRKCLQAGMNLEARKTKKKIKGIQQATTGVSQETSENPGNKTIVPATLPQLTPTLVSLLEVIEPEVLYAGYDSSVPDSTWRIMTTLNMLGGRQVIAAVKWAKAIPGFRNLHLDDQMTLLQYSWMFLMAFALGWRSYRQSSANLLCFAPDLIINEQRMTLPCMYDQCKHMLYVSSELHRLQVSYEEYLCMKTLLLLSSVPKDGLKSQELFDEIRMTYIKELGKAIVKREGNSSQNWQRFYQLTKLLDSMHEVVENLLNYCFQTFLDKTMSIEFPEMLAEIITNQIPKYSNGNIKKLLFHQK

## Oc1ccc(Oc2ccccc2)cc1
[1]
  Potency: inactive
[2]
  Potency: inactive
[3]
  Potency: inactive
[4]
  Potency: inactive
[5]
  Potency: 20.6 µM (active)
[6]
  outcome: inactive
[7]
  outcome: inactive
[8]
  Potency: inactive
[9]
  outcome: inactive
[10]
  outcome: inactive
[11]
  Potency: inactive
[12]
  outcome: inactive
[13]
  outcome: inactive
[14]
  outcome: inactive
[15]
  outcome: inactive
[16]
  outcome: inactive
[17]
  outcome: inactive

## CCC(C)C1N=C(C)C(C)S1 (stereo not given)
[1]
  Potency: inactive
[2]
  Potency: inactive
[3]
  Potency: inactive
[5]
  Potency: inactive
[6]
  outcome: inactive
[7]
  outcome: inactive
[8]
  Potency: inactive
[9]
  outcome: inactive
[10]
  outcome: inactive
[11]
  Potency: inactive
[12]
  outcome: inactive
[13]
  outcome: inactive
[14]
  outcome: inactive
[15]
  outcome: inactive
[16]
  outcome: inactive
[17]
  outcome: inactive
[18]
  Potency: inactive
[19]
  Potency: inactive

## Cc1cc(SC2=C(O)C[C@@](CCc3ccc(N)cc3)(C(C)C)OC2=O)c(C(C)(C)C)cc1CO
[20]
  Potency: inactive
[3]
  Potency: inactive
[6]
  outcome: inactive
[7]
  outcome: inactive
[8]
  Potency: inactive
[9]
  outcome: inactive
[10]
  outcome: inactive
[11]
  Potency: inactive
[12]
  outcome: inactive
[13]
  outcome: inactive
[14]
  outcome: inactive
[15]
  outcome: inactive
[16]
  outcome: inactive
[17]
  outcome: inactive
[19]
  Potency: 54.9 µM (active)

## OCCc1ccncc1
[1]
  Potency: inactive
[2]
  Potency: inactive
[3]
  Potency: inactive
[4]
  Potency: inactive
[6]
  outcome: inactive
[7]
  outcome: inactive
[8]
  Potency: inactive
[9]
  outcome: inactive
[10]
  outcome: inactive
[11]
  Potency: inactive
[12]
  outcome: inactive
[13]
  outcome: inactive
[15]
  outcome: inactive
[16]
  outcome: inactive
[17]
  outcome: inactive
[18]
  Potency: inactive
[19]
  Potency: inactive

## O=C(Cl)c1ccc(F)c(Cl)c1
[1]
  Potency: inactive
[2]
  Potency: inactive
[3]
  Potency: inactive
[4]
  Potency: inactive
[6]
  outcome: inactive
[7]
  outcome: inactive
[8]
  Potency: inactive
[9]
  outcome: inactive
[10]
  outcome: inactive
[11]
  Potency: inactive
[12]
  outcome: inactive
[13]
  outcome: inactive
[15]
  outcome: inactive
[16]
  outcome: inactive
[17]
  outcome: inactive

## CC(O)CN (stereo not given)
[1]
  Potency: inactive
[3]
  Potency: inactive
[6]
  outcome: inactive
[7]
  outcome: inactive
[8]
  Potency: inactive
[9]
  outcome: inactive
[10]
  outcome: inactive
[11]
  Potency: inactive
[12]
  outcome: inactive
[13]
  outcome: inactive
[14]
  outcome: inactive
[15]
  outcome: inactive
[16]
  outcome: inactive
[17]
  outcome: inactive
[18]
  Potency: inactive
[19]
  Potency: inactive

## Nc1ccccc1Nc1ccccc1
[1]
  Potency: inactive
[4]
  Potency: inactive
[6]
  outcome: inactive
[7]
  outcome: inactive
[8]
  Potency: inactive
[10]
  outcome: inactive
[11]
  Potency: inactive
[12]
  outcome: inactive
[13]
  outcome: inactive
[14]
  outcome: inactive
[15]
  outcome: inactive
[16]
  outcome: inactive
[17]
  outcome: inactive

## CCCCCCCCC(=O)OCC(C)OC(=O)CCCCCCCC (stereo not given)
[1]
  Potency: inactive
[3]
  Potency: inactive
[4]
  Potency: inactive
[5]
  Potency: inactive
[6]
  outcome: inactive
[7]
  outcome: inactive
[8]
  Potency: inactive
[9]
  outcome: inactive
[10]
  outcome: inactive
[11]
  Potency: inactive
[12]
  outcome: inactive
[15]
  outcome: inactive
[16]
  outcome: inactive
[17]
  outcome: inactive
[18]
  Potency: inactive

## c1ccc(-c2ccc(-c3ccccc3)cc2)cc1
[3]
  Potency: inactive
[4]
  Potency: inactive
[6]
  fluorescence, relative to Rose Bengal: -0.399% [at 18.6 µM]
[7]
  fluorescence, % of fluorescein control: -0.0708% [at 18.6 µM]
[8]
  fluorescence, % of triamterene: -0.0124% [at 18.6 µM]
[9]
  fluorescence, % of fluorescent control: 0.554% [at 18.6 µM]
[10]
  fluorescence, % of fluorescein: 0.0075% [at 18.6 µM]
[11]
  fluorescence, % of fluorescent control: -0.0624% [at 18.6 µM]
[12]
  activity change: -0.0551% [at 18.6 µM]
[13]
  fluorescence, % of fluorescent control: -0.201% [at 18.6 µM]
[14]
  fluorescence, % of Rose Bengal: -0.0264% [at 18.6 µM]
[15]
  fluorescence, % of fluorescent control: 0.0163% [at 18.6 µM]
[16]
  fluorescence, % of fluorescein control: -0.0394% [at 18.6 µM]
[17]
  fluorescence, % of fluorescent control: -0.024% [at 18.6 µM]
[18]
  Potency: inactive
[19]
  Potency: inactive

## O=C1c2ccccc2C(=O)c2c1ccc(O)c2O
[1]
  Potency: inactive
[5]
  Potency: 9.44 µM (active)
[6]
  outcome: inactive
[7]
  outcome: inactive
[8]
  Potency: inactive
[9]
  outcome: inactive
[10]
  outcome: inactive
[11]
  Potency: inactive
[12]
  outcome: inactive
[13]
  outcome: inactive
[14]
  outcome: inactive
[15]
  outcome: inactive
[16]
  outcome: inactive
[17]
  outcome: inactive
[18]
  Potency: inactive

## CC(C)CC(C)(C)C
[1]
  Potency: inactive
[3]
  Potency: inactive
[4]
  Potency: inactive
[5]
  Potency: inactive
[6]
  outcome: inactive
[7]
  outcome: inactive
[8]
  Potency: inactive
[9]
  outcome: inactive
[10]
  outcome: inactive
[11]
  Potency: inactive
[12]
  outcome: inactive
[13]
  outcome: inactive
[14]
  outcome: inactive
[15]
  outcome: inactive
[16]
  outcome: inactive
[17]
  outcome: inactive
[18]
  Potency: inactive

## O=c1c2ccccc2oc2ccccc12
[2]
  Potency: inactive
[3]
  Potency: inactive
[4]
  Potency: inactive
[5]
  Potency: inactive
[6]
  outcome: inactive
[7]
  outcome: inactive
[8]
  Potency: inactive
[10]
  outcome: inactive
[11]
  Potency: inactive
[12]
  outcome: inactive
[13]
  outcome: inactive
[14]
  outcome: inactive
[15]
  outcome: inactive
[16]
  outcome: inactive
[17]
  outcome: inactive
[18]
  Potency: inactive
[19]
  Potency: inactive

## Nc1ccc(C(=O)Oc2ccccc2)c(O)c1
[2]
  Potency: inactive
[3]
  Potency: inactive
[6]
  outcome: inactive
[7]
  outcome: inactive
[8]
  Potency: inactive
[9]
  outcome: inactive
[10]
  outcome: inactive
[11]
  Potency: inactive
[12]
  outcome: inactive
[14]
  outcome: inactive
[16]
  outcome: inactive
[17]
  outcome: inactive
[18]
  Potency: inactive
[19]
  Potency: inactive

## COc1ccc(CN(CCN(C)C)c2ncccn2)cc1
[2]
  Potency: inactive
[3]
  Potency: inactive
[4]
  Potency: inactive
[6]
  outcome: inactive
[7]
  outcome: inactive
[8]
  Potency: inactive
[9]
  outcome: inactive
[10]
  outcome: inactive
[11]
  Potency: inactive
[12]
  outcome: inactive
[13]
  outcome: inactive
[14]
  outcome: inactive
[15]
  outcome: inactive
[16]
  outcome: inactive
[17]
  outcome: inactive
[18]
  Potency: inactive
[19]
  Potency: inactive

## CCCC1CCOC(C)S1 (stereo not given)
[1]
  Potency: inactive
[3]
  Potency: inactive
[4]
  Potency: inactive
[5]
  Potency: inactive
[6]
  outcome: inactive
[7]
  outcome: inactive
[8]
  Potency: inactive
[9]
  outcome: inactive
[10]
  outcome: inactive
[11]
  Potency: inactive
[12]
  outcome: inactive
[13]
  outcome: inactive
[14]
  outcome: inactive
[15]
  outcome: inactive
[16]
  outcome: inactive
[17]
  outcome: inactive
[18]
  Potency: inactive
[19]
  Potency: inactive
